Results published in PubChem BioAssay (NCI).
Compounds without any hit were thinned out: in the full panel of roughly 79,000, 15% have a hit. Active and inactive are the calls of the source. Cut-off read from the data, not from the text of the source: active = growth inhibition above about 70%; inactive = the rest.

Assays:
[1] = NCI Yeast Anticancer Drug Screen. Data for the wt1 strain (AID 149);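 note: 0% = growth of vehicle-treated wt1 cultures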; conditions: S. cerevisiae wt1 strain (SPY 50644) growth inhibition, stronger effect = higher value
Summary of the method: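 Compounds are added to wt1 yeast cultures. Growth is then measured. Inhibition is expressed relative to vehicle-treated controls.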

[2] = NCI Yeast Anticancer Drug Screen. Data for the rad50EPP+ strain (AID 151);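 note: 0% = growth of vehicle-treated control cultures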; conditions: S. cerevisiae rad50 mutant strain, stronger effect = higher value
Summary of the method: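 Growth inhibition read against vehicle controls in rad50EPP+ yeast, a strain altered in DNA damage repair, after compound exposure.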

[3] = NCI Yeast Anticancer Drug Screen. Data for the mgt1 strain (AID 153); conditions: S. cerevisiae mgt1 mutant growth inhibition, stronger effect = higher value
Summary of the method: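 mgt1 yeast grown with test compound; read-out is growth inhibition versus vehicle-treated cultures.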

[4] = NCI Yeast Anticancer Drug Screen. Data for the rad50 strain (AID 155);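 note: 0% = growth of vehicle-only cultures of the same strain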; conditions: S. cerevisiae rad50 strain growth inhibition, stronger effect = higher value
Summary of the method: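 Inhibition values express reduced yeast growth in compound-treated cultures relative to vehicle-treated controls.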

[5] = NCI Yeast Anticancer Drug Screen. Data for the mec2-1 strain (AID 157); conditions: S. cerevisiae mec2-1 strain, stronger effect = higher value
Summary of the method: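 Yeast mec2-1 mutant treated with compound. Readout: growth inhibition vs vehicle controls.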

[6] = NCI Yeast Anticancer Drug Screen. Data for the rad14 strain (AID 159);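 note: 0% = growth of vehicle-treated control cultures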; conditions: S. cerevisiae rad14 strain growth inhibition, stronger effect = higher value
Summary of the method: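 A mutant yeast strain defective in DNA damage repair is treated with compound; inhibition of its growth is scored against untreated, vehicle-exposed cultures.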

[7] = NCI Yeast Anticancer Drug Screen. Data for the sgs1 mgt1 strain (AID 161);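 note: 0% = growth of cultures given vehicle only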; conditions: S. cerevisiae sgs1 mgt1 strain, stronger effect = higher value
Summary of the method: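 Mutant yeast exposed to compound; growth scored against vehicle-only wells.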

[8] = NCI Yeast Anticancer Drug Screen. Data for the CLN2oe strain (AID 163);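 note: 0% = growth of vehicle-only control cultures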; conditions: S. cerevisiae CLN2oe strain, stronger effect = higher value
Summary of the method: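 Read-out: yeast growth inhibition, expressed relative to vehicle-only controls. The strain bears an engineered cell-cycle alteration.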

[9] = NCI Yeast Anticancer Drug Screen. Data for the cln2 rad14 strain (AID 165);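 note: 0% = growth equal to vehicle treated cultures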; conditions: S. cerevisiae cln2 rad14 strain, stronger effect = higher value
Summary of the method: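 cln2 rad14 yeast strain; compound exposure; growth inhibition read vs vehicle controls.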

[10] = NCI Yeast Anticancer Drug Screen. Data for the bub3 strain (AID 167); conditions: S. cerevisiae bub3 mutant strain, stronger effect = higher value
Summary of the method: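 Steps: expose the mutant yeast strain to compound; grow alongside vehicle-treated cultures; measure growth; express inhibition against the vehicle cultures.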

[11] = NCI Yeast Anticancer Drug Screen. Data for the mlh1 strain (AID 171);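 note: 0% = growth of vehicle-treated control cultures of the same strain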; conditions: S. cerevisiae mlh1 strain growth inhibition, stronger effect = higher value
Summary of the method: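 Read-out: growth inhibition versus vehicle controls. Strain: engineered yeast with a defined DNA repair or cell cycle defect, compound-treated.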

[12] = NCI Yeast Anticancer Drug Screen. Data for the sgs1 strain (AID 173);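 note: 0% = growth of vehicle-only control cultures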; conditions: S. cerevisiae sgs1 mutant, stronger effect = higher value
Summary of the method: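 Read-out: yeast growth inhibition relative to vehicle controls, following compound exposure of a strain with a defined DNA repair/cell cycle alteration.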

[13] = NCI Yeast Anticancer Drug Screen. Data for the mlh1 rad18 strain (AID 175); conditions: S. cerevisiae mlh1 rad18 strain growth inhibition, stronger effect = higher value
Summary of the method: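 Yeast w/ defined DNA-repair lesions; compound exposure; growth vs vehicle controls → % inhibition.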

[14] = NCI Yeast Anticancer Drug Screen. Data for the rad18 strain (AID 177); conditions: S. cerevisiae rad18 mutant growth inhibition, stronger effect = higher value
Summary of the method: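 Readout: growth inhibition vs vehicle controls. Cells: genetically altered yeast strain, DNA repair defect.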

[15] = NCI Yeast Anticancer Drug Screen. Data for the wt2 strain (AID 169);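 note: 0% = growth of vehicle-treated yeast cultures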; conditions: S. cerevisiae wt2 strain growth inhibition, stronger effect = higher value
Summary of the method: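 Read-out: growth inhibition versus vehicle-treated control cultures after compound exposure of the yeast strain.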

[16] = at 5.0 µM (retest, dose inferred, filed as 0.5)
[17] = at 50.0 µM (retest, dose inferred, filed as 5.0)

Measured: growth inhibition

Nc1ccc2ncc(Nc3ccc(Cl)c(Cl)c3)nc2c1
active: [1]; at 33.0 µM 95% | [1]; at 100.0 µM 96% | [3]; at 33.0 µM 96% | [3]; at 100.0 µM 97% | [4]; at 11.0 µM 70% | [4]; at 33.0 µM 96% | [4]; [17] 95% | [4]; at 50.0 µM 85% | [4]; at 100.0 µM 96% | [5]; at 33.0 µM 96% | [5]; [17] 98% | [5]; at 50.0 µM 86% | [5]; at 100.0 µM 97% | [6]; at 11.0 µM 73% | [6]; at 33.0 µM 97% | [6]; at 100.0 µM 96% | [7]; [17] 95% | [7]; at 50.0 µM 89% | [8]; at 33.0 µM 97% | [8]; at 100.0 µM 97% | [9]; [17] 95% | [9]; at 50.0 µM 73.7% | [10]; at 33.0 µM 96% | [10]; [17] 97% | [10]; at 50.0 µM 87.2% | [10]; at 100.0 µM 96% | [11]; at 11.0 µM 75% | [11]; at 33.0 µM 96% | [11]; at 100.0 µM 97% | [12]; at 11.0 µM 78% | [12]; at 33.0 µM 97% | [12]; at 100.0 µM 97% | [13]; [17] 98% | [13]; at 50.0 µM 80.5% | [14]; at 33.0 µM 97% | [14]; at 100.0 µM 98%
inactive: [1]; at 1.2 µM -19% | [1]; at 3.7 µM 1% | [1]; at 11.0 µM 49% | [2]; at 1.2 µM -11% | [2]; at 3.7 µM -6% | [2]; at 11.0 µM 11% | [2]; at 33.0 µM 37% | [2]; at 100.0 µM 59% | [3]; at 1.2 µM -32% | [3]; at 3.7 µM -27% | [3]; at 11.0 µM 69% | [4]; at 1.2 µM 3% | [4]; at 3.7 µM 10% | [4]; [16] 1% | [5]; at 1.2 µM -6% | [5]; at 3.7 µM -16% | [5]; [16] 28% | [5]; at 11.0 µM 53% | [6]; at 1.2 µM -20% | [6]; at 3.7 µM -9% | [7]; [16] 12% | [8]; at 1.2 µM -17% | [8]; at 3.7 µM -6% | [8]; at 11.0 µM 69% | [9]; [16] 42% | [10]; at 1.2 µM -13% | [10]; at 3.7 µM -3% | [10]; [16] 44% | [10]; at 11.0 µM 54% | [11]; at 1.2 µM -4% | [11]; at 3.7 µM 4% | [12]; at 1.2 µM 0% | [12]; at 3.7 µM 17% | [13]; [16] 44% | [14]; at 1.2 µM -13% | [14]; at 3.7 µM -9% | [14]; at 11.0 µM 11%

c1cc2ccc3cc4ncccc4c4ccc(c1)c2c34
inactive: [1]; at 1.2 µM -2% | [1]; at 3.7 µM 3% | [1]; at 11.0 µM 9% | [1]; at 33.0 µM 54% | [2]; at 1.2 µM 8% | [2]; at 3.7 µM 35% | [3]; at 1.2 µM -2% | [3]; at 3.7 µM -1% | [3]; at 11.0 µM 11% | [4]; at 1.2 µM 2% | [4]; at 3.7 µM 13% | [5]; at 1.2 µM -2% | [5]; at 3.7 µM 1% | [5]; [16] 23% | [5]; at 11.0 µM 13% | [5]; at 33.0 µM 65% | [6]; at 1.2 µM 1% | [6]; at 3.7 µM 7% | [6]; at 11.0 µM 20% | [6]; at 33.0 µM 68% | [7]; [16] 34% | [8]; at 1.2 µM -3% | [8]; at 3.7 µM -3% | [8]; at 11.0 µM 1% | [8]; at 33.0 µM 21% | [8]; at 100.0 µM 65% | [10]; at 1.2 µM -2% | [10]; at 3.7 µM 1% | [10]; [16] 27% | [10]; at 11.0 µM 36% | [15]; at 1.2 µM 0% | [15]; at 3.7 µM 0% | [15]; at 11.0 µM 15% | [15]; at 33.0 µM 53% | [11]; at 1.2 µM -2% | [11]; at 3.7 µM 0% | [11]; at 11.0 µM 22% | [12]; at 1.2 µM -2% | [12]; at 3.7 µM 0% | [12]; at 11.0 µM 25% | [13]; [16] 32% | [14]; at 1.2 µM 4% | [14]; at 3.7 µM 7% | [14]; at 11.0 µM 35%
active: [1]; at 100.0 µM 75% | [2]; at 11.0 µM 73% | [2]; at 33.0 µM 92% | [2]; at 100.0 µM 92% | [3]; at 33.0 µM 76% | [3]; at 100.0 µM 84% | [4]; [16] 74% | [4]; at 11.0 µM 70% | [4]; at 33.0 µM 93% | [4]; [17] 96% | [4]; at 50.0 µM 97.9% | [4]; at 100.0 µM 93% | [5]; [17] 97% | [5]; at 50.0 µM 97.5% | [5]; at 100.0 µM 82% | [6]; at 100.0 µM 79% | [7]; [17] 93% | [7]; at 50.0 µM 98.2% | [10]; at 33.0 µM 84% | [10]; [17] 96% | [10]; at 50.0 µM 98.9% | [10]; at 100.0 µM 90% | [15]; at 100.0 µM 85% | [11]; at 33.0 µM 83% | [11]; at 100.0 µM 88% | [12]; at 33.0 µM 83% | [12]; at 100.0 µM 85% | [13]; [17] 97% | [13]; at 50.0 µM 97.8% | [14]; at 33.0 µM 87% | [14]; at 100.0 µM 90%
